According to the supplement of paper PMC10338343:
± gives the standard deviation.

tested on: MILI (PIWIL2) piRISC loaded with L1MC piRNA (26 nt); experiment: pre-steady-state target cleavage rate (min^-1); guide: L1MC piRNA 5'p-UAACUAAAUACUAUGCAAGCUGUAGG; MIWI and MILI are mouse PIWI proteins and EfPiwi is from a freshwater sponge; tags in brackets are library labels; higher = faster piRNA-guided slicing of the target; settings: auxiliary factor: 500 nM mouse GTSF1
Procedure: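 Cleave-'n-Seq: a library of target RNAs (target site embedded in constant flanks, ACAGCATTCCGCGTTAGTGATATCCG... 5' flank; DNA-blocked outside the site) at 0.1 nM was incubated with 1 nM active mouse MILI or MIWI piRISC (synthetic 5'-monophosphorylated piRNA guide) with or without 500 nM mouse GTSF1 at 33 °C for 1 min to 16 h. Uncleaved targets were sequenced and normalised to non-target controls, and the pooled three trials were fitted to a burst-and-steady-state model to give the pre-steady-state cleavage rate (min^-1; k3 is constrained to at most 1e-4). Sequence is the target site only; target names encode pairing extent (gX:gY) and contiguous / 1-mismatch / 2-mismatch / bulge geometry. Fits with R² ≤ 0 are excluded.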

**Q.** With UCCUGGAUCAGCUUGCAUAGUAUUUACAUA as the sequence, how does the “pre-steady-state target cleavage rate” value read?
**A.** The value was 0.0335 ± 0.0081.

**Q.** Which “pre-steady-state target cleavage rate” value does the source give for UCCUGCUACAGCAUUGCAUAGUAUUUAGUUA here?
**A.** Its value is 0.286 ± 0.02.

**Q.** For UCCUGGAACAGCUAGGAUAGUAUUUAGUUA, which “pre-steady-state target cleavage rate” value is on record?
**A.** Its value is 0.26 ± 0.016.

**Q.** How did the “pre-steady-state target cleavage rate” value turn out when “UCCUGGAUGUCGAAGCAUAGUAUUUAGUUG [g2:g16:cont:t1G]” was run?
**A.** Its value is 0.0225 ± 0.0063.

**Q.** For “UCCUGGAUGUGCUUGCAUAGUAUUUAGUUU [g2:g20:cont:t1U]”, which “pre-steady-state target cleavage rate” value is on record?
**A.** Its value is 0.158 ± 0.016.

**Q.** With UCCUGGAACAGCUUCGUUAGUAUUUAGUAA as the sequence, how does the “pre-steady-state target cleavage rate” value read?
**A.** The value was 0.115 ± 0.017.

**Q.** For UCCUGCUACAGCUUGCAUAGUAUUUGGUUA, which “pre-steady-state target cleavage rate” value is on record?
**A.** Its value is 0.27 ± 0.029.

**Q.** How did the “pre-steady-state target cleavage rate” value turn out when UCCUCCUACACGUUGCAUAGUAUUUACAAA was run?
**A.** Its value is 0.062 ± 0.019.

**Q.** UCCUCCUACAGGUAGCAUAGUAUUUAGUUA was tested. Which “pre-steady-state target cleavage rate” value did it give?
**A.** Its value is 0.273 ± 0.013.

**Q.** Which “pre-steady-state target cleavage rate” value does the source give for UCCUGGAUCAGCUUGGUUAGUAUUUAGAAA here?
**A.** Its value is 0.0485 ± 0.016.

**Q.** UCCUGCUAGAGCUUGCAUUGUAUUUAGUUA was tested. Which “pre-steady-state target cleavage rate” value did it give?
**A.** The value was 0.219 ± 0.018.

**Q.** Which “pre-steady-state target cleavage rate” value does the source give for UCCUGCUACAGCUUGCAUAGUCUUUAGUUA here?
**A.** Its value is 0.122 ± 0.019.

**Q.** Which “pre-steady-state target cleavage rate” value does the source give for UCCUGGAUCAGCUUGCAUAGUAAAAAGUAA here?
**A.** The value was 0.108 ± 0.021.

**Q.** How did the “pre-steady-state target cleavage rate” value turn out when “UCCUGGAUGUCGAACCAUAGUAUUAUCAAA [g7:g15:cont:t1A]” was run?
**A.** Its value is under 0.0001.

**Q.** With UCCUGGAUGUCGUCUGCAUAGUAUUUAGUUA as the sequence, how does the “pre-steady-state target cleavage rate” value read?
**A.** Its value is 0.106 ± 0.015.

**Q.** With UCCUCCUACAGCUACGAUAGUAUUUACAAA as the sequence, how does the “pre-steady-state target cleavage rate” value read?
**A.** Its value is 0.0587 ± 0.019.

**Q.** How did the “pre-steady-state target cleavage rate” value turn out when UCCUGGAACAGCUCUGCAUAGUAUUUAGUUA was run?
**A.** The value was 0.268 ± 0.012.

**Q.** How did the “pre-steady-state target cleavage rate” value turn out when UCCUGGAUGUGCUUGCAUAGUAUUUUGAAA was run?
**A.** The value was 0.00858 ± 0.0064.

**Q.** With UCCUGGUACAGGUUGCAUAGUUUUUAGUUA as the sequence, how does the “pre-steady-state target cleavage rate” value read?
**A.** Its value is 0.039 ± 0.011.

**Q.** How did the “pre-steady-state target cleavage rate” value turn out when UCCUGCUACAGCUUGCAUUCAAUUUAGUUA was run?
**A.** The value was 0.00485 ± 0.0037.

**Q.** Which “pre-steady-state target cleavage rate” value does the source give for UCCUGGAUGUGAUUGCAUAGUAUUUAGUUA here?
**A.** Its value is 0.115 ± 0.015.

**Q.** For UCCUGGUACAGCUUGCAUAGUAAAAAGUAA, which “pre-steady-state target cleavage rate” value is on record?
**A.** Its value is 0.031 ± 0.013.

**Q.** For UCCUGGAUGUGCUCUGCAUAGUAUUUAGUUA, which “pre-steady-state target cleavage rate” value is on record?
**A.** The value was 0.137 ± 0.015.

**Q.** Which “pre-steady-state target cleavage rate” value does the source give for UCCUGGAUGUGCUUCGUUAGUAUUUAGUUA here?
**A.** The value was 0.00476 ± 0.0034.

**Q.** For UCCUGGAACAGCUUGCUUAGUAUAUAGUUA, which “pre-steady-state target cleavage rate” value is on record?
**A.** Its value is 0.241 ± 0.02.

**Q.** How did the “pre-steady-state target cleavage rate” value turn out when UCCUGGUACAGCUUGCAAAGUAUUAAGUUA was run?
**A.** The value was 0.0919 ± 0.018.

same assay, conditions: auxiliary factor: none (no GTSF1)

**Q.** For UCCUGCUACAGCAUUGCAUAGUAUUUAGUUA, which “pre-steady-state target cleavage rate” value is on record?
**A.** Its value is 0.0108 ± 0.0036.

**Q.** With UCCUGGAACAGCUAGGAUAGUAUUUAGUUA as the sequence, how does the “pre-steady-state target cleavage rate” value read?
**A.** Its value is 0.00746 ± 0.002.

**Q.** With “UCCUGGAUGUCGAAGCAUAGUAUUUAGUUG [g2:g16:cont:t1G]” as the sequence, how does the “pre-steady-state target cleavage rate” value read?
**A.** Its value is 0.00543 ± 0.0019.

**Q.** Which “pre-steady-state target cleavage rate” value does the source give for “UCCUGGAUGUGCUUGCAUAGUAUUUAGUUU [g2:g20:cont:t1U]” here?
**A.** Its value is 0.0103 ± 0.0037.

**Q.** For UCCUGCUACAGCUUGCAUAGUAUUUGGUUA, which “pre-steady-state target cleavage rate” value is on record?
**A.** Its value is 0.00697 ± 0.0023.

**Q.** UCCUCCUACAGGUAGCAUAGUAUUUAGUUA was tested. Which “pre-steady-state target cleavage rate” value did it give?
**A.** The value was 0.00904 ± 0.0021.

**Q.** How did the “pre-steady-state target cleavage rate” value turn out when UCCUGCUAGAGCUUGCAUUGUAUUUAGUUA was run?
**A.** Its value is 0.0097 ± 0.0023.

**Q.** Which “pre-steady-state target cleavage rate” value does the source give for UCCUGGAUGUCGUCUGCAUAGUAUUUAGUUA here?
**A.** Its value is 0.00397 ± 0.0027.

**Q.** How did the “pre-steady-state target cleavage rate” value turn out when UCCUGGAACAGCUCUGCAUAGUAUUUAGUUA was run?
**A.** Its value is 0.00871 ± 0.0031.

**Q.** How did the “pre-steady-state target cleavage rate” value turn out when UCCUGGUACAGGUUGCAUAGUUUUUAGUUA was run?
**A.** The value was 0.00732 ± 0.0043.

**Q.** Which “pre-steady-state target cleavage rate” value does the source give for UCCUGGAUGUCGAACGUAUCUAUUUAGUCUA here?
**A.** The value was under 0.0001.

**Q.** How did the “pre-steady-state target cleavage rate” value turn out when UCCUGGAUGUGAUUGCAUAGUAUUUAGUUA was run?
**A.** Its value is 0.00851 ± 0.0026.

**Q.** How did the “pre-steady-state target cleavage rate” value turn out when UCCUGGAUGUGCUCUGCAUAGUAUUUAGUUA was run?
**A.** The value was 0.0108 ± 0.0039.

**Q.** How did the “pre-steady-state target cleavage rate” value turn out when UCCUGGAACAGCUUGCUUAGUAUAUAGUUA was run?
**A.** Its value is 0.00532 ± 0.0022.

**Q.** How did the “pre-steady-state target cleavage rate” value turn out when UCCUGGUACAGCUUGCAAAGUAUUAAGUUA was run?
**A.** The value was 0.00406 ± 0.0027.
